Screens as filed in PubChem BioAssay.
Most compounds without a hit are left out; they make up all but 4.1% or so of the library.
FAS-TE inh = inhibitors of human fatty acid synthase thioesterase domain; P49327; recombinant FAS-TE, OMFH fluorogenic substrate, fluorescence endpoint; inhibition, % at 15 µM; 0.67% of 360,000 active; AID 602261;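 active = compounds whose normalised, plate-corrected inhibition of enzyme fluorescence in the single-dose primary screen is 50% or more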
NR3A LBD binder = NR3A (human) ligand-binding domain modulation; Tm shift relative to glycine control, % at 25 µM; NR3A LBD differential scanning fluorimetry, Tm shift; 0% = protein alone, 100% = glycine-bound protein; 2.5% of 340,000 active;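 active = melting temperature shift of at least 10% of the positive control shift, at one fixed dose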
MIN6 prolif = inducers of beta-cell replication in MIN6 cells | MIN6 cells proliferation, ATPlite luminescence, 48 h; cells starved in 0.2% serum; 100% = growth in 10% serum | 0.29% of 330,000 active | AID 2380 | proliferation, % at 10 µM;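 active = compounds whose signal lies at least 3.5 SD above the mean of all wells on their plate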
pCIP destab = lowers stability of the mouse p/CIP coactivator protein; Q05BA5; F442A p/CIP-EGFP cells, EGFP fluorescence, 16 h; decrease of EGFP signal, % at 10 µM; 0.01% of 290,000 active; AID 1984;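 active = EGFP signal decrease of at least 30% at 10 µM or well 3 SD below plate mean, unless failing retest; inactive = the rest, including hits failing retest or dose response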
MPTP block = blocks calcium-induced mitochondrial swelling. isolated mouse mitochondria, Ca2+ swelling absorbance, 30 min. inhibition, % at 10 µM. 1.4% of 360,000 active. AID 602449;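 active = inhibition of 50% or more, scaled per plate between neutral and stimulator controls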
MPTP counter = Rhodamine 123 counter-screen of mitochondrial pore hits | inhibition, % at 10 µM | isolated mitochondria, membrane potential, Rhodamine 123 fluorescence | shares compounds with MPTP block | AID 624504 | 78% of 5,000 active; in the data active = inhibition above about 22%
Numbers stand for hits; – = inactive; · = no result shown.

SMILES	FAS-TE inh	NR3A LBD binder	MIN6 prolif	pCIP destab	MPTP block	MPTP counter
O=C(NNC(=O)c1ccc(Cl)cc1Cl)c1ccc2ccccc2c1	–	–	·	·	–	·
O=C(C[C@H]1CC[C@@H](NS(=O)(=O)c2ccccc2)[C@@H](CO)O1)NCc1ccc(Cl)c(Cl)c1	·	·	·	·	–	·
Cc1noc(C)c1C(=O)OCC(=O)c1c[nH]c2ccccc12	–	–	–	–	–	·
O=S(=O)(NCC(Nc1ccccc1)c1ccccc1)c1ccc(Cl)cc1 (stereo not given)	–	17.1	–	–	51.5	74.1
Cc1ccc(SCC(=O)Nc2cc([N+](=O)[O-])ccc2O)cc1	–	–	–	–	102	99
c1ccc(CSc2ccc(-c3cccnc3)nn2)cc1	–	–	–	–	–	·
CN1CCN(c2ccc(CNC(=O)C3(C)Cc4c(-c5ccc(C(N)=O)cc5)ccnc4O3)cc2)CC1 (stereo not given)	–	·	·	·	–	·
O=[N+]([O-])c1ccc(NC(=S)N2CCc3ccccc3C2)cc1	–	–	–	–	58	65
CCOC(=O)c1sc(NC(=O)Nc2ccccc2)cc1C	–	43	–	–	94	70
CCOc1ccccc1N1CCN(C(=O)c2ccc3nc(N)sc3c2)CC1	–	–	–	·	–	·
CCc1nnc(NC(=O)Nc2ccc(OC)cc2)s1	–	–	–	–	–	·
CC12CN(C(=O)c3ccc([N+](=O)[O-])cc3)CC(C)(CN(C(=O)c3ccc([N+](=O)[O-])cc3)C1)C2=O	·	–	–	–	·	·
NC(=O)C(CCc1nc2ccccc2[nH]1)NS(=O)(=O)c1ccccc1 (stereo not given)	–	·	·	·	–	·
Nc1nc2ccc(Cl)cc2cc1C(=O)NCCc1ccc(O)cc1	·	·	·	·	–	·
O=S(=O)(c1ccc2c(c1)C(O)c1ccccc1CC2)C(F)(F)F (stereo not given)	–	–	–	·	89.8	92.2
CCOC(=O)c1cnc(SCC(=O)Nc2cc(OC)cc(OC)c2)nc1N	–	–	–	–	87	49
O=C(Nc1cccc([N+](=O)[O-])c1)ONC1=NCCCCC1	–	–	–	–	67.8	76.9
N#CCCN(C(=O)Nc1ccc(Cl)c(Cl)c1)c1ccccc1	–	–	–	–	97	93
Cc1sc2ncnc(NCc3cccs3)c2c1C	–	–	–	–	92	92
Cc1nn(-c2cccc(Cl)c2)c2nc(C(F)(F)F)[nH]c(=O)c12	–	–	–	–	98	53
COc1cc(/C=N/N2CCOCC2)ccc1OCc1ccccc1	–	–	–	–	–	·
CCCCOc1ccc(CSc2nc(C)[nH]c2[N+](=O)[O-])cc1[N+](=O)[O-]	–	–	–	–	56	75
O=C(Nc1cccc([N+](=O)[O-])c1)Nc1ccc2c(c1)OCCO2	–	28.7	–	–	62.4	91.4
CCOc1ccc(S(=O)(=O)Nc2cccc(N(C)S(C)(=O)=O)c2)cc1	–	–	–	–	95	42
CC(C)c1ccc(NC(=O)CNS(=O)(=O)c2ccc(F)cc2)cc1	–	–	–	–	–	·
SMILES	FAS-TE inh	NR3A LBD binder	MIN6 prolif	pCIP destab	MPTP block	MPTP counter
COC(=O)c1cc(CSc2nc3ccccc3[nH]2)oc1C	–	–	–	–	82.0	40.2
COc1ccc(N2CCN(c3ncnc4c3[nH]c3ccccc34)CC2)cc1	–	–	–	–	79	107
COc1cc(/C=C/c2nc(-c3ccccc3O)n[nH]2)cc(OC)c1OC	–	–	–	–	–	·
CCCCC#Cc1cncc(C(=O)NN)c1	–	–	–	–	–	·
COc1ccc(CCNC2=CC(=O)CCC2)cc1OC	–	·	·	·	–	·
CC1CCN(CCCNC(=O)c2ccc3c(=O)n(Cc4ccc(Cl)cc4)c(=S)[nH]c3c2)CC1	–	–	–	–	95	–
O=C1c2ccccc2C(=O)N1CCCCN(C(=O)c1ccc([N+](=O)[O-])cc1)c1ccc(Cl)cc1	–	–	–	–	–	·
COCCn1c(=NC(=O)c2ccc(S(=O)(=O)N3CCOCC3)cc2)sc2cc(S(N)(=O)=O)ccc21	–	–	–	–	–	·
CC(C)(C)S(=O)N1Cc2cc(C(=O)N3CCc4ccccc4C3)nc(-c3cccc(-c4cccnc4)c3)c2[C@@H]1CCO (stereo not given in full)	–	·	·	·	–	·
CCN(CC)C(=O)c1cccc(-c2csc(C(NC(C)=O)c3cccc(OC)c3)n2)c1 (stereo not given)	–	·	·	·	–	·
Cc1ccc(NC(=O)Nc2nc3ccc(S(C)(=O)=O)cc3s2)cc1	–	28	–	·	65	70
